Of roughly 7,900 targets only a part is listed; those with a hit were picked by preference. About 0.6% of all pairs of compound and target were hits. Unmarked numbers belong to inactive results.
Assays:
Assay in all cases: log2 fold change, soluble protein after heating vs DMSO (PISA); higher = thermal stabilisation; K562 cells, 10 uM, 30 min; active = over 0.2 and 3.5 SD of the protein, either way, in both replicates (recomputed)
[1] = compound: CC1=C(C=C(C=C1)NC(=O)C2=CC(=CC=C2)C(C)(C)C#N)NC3=CC4=C(C=C3)N=CN(C4=O)C
Method in brief: (§1)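 K562 cells (2×10^6 cells/mL) were treated with 10 μM compound for 30 min, and aliquots were heated for 3 min over 48°C-58°C. Pooled aliquots were extracted in PBS with 0.5% NP-40 at 4°C, and the supernatant after 21,000xg for 90 min was measured by TMTpro 16plex LC-MS/MS with channel sums equalised. Reported thermal stability, relative to control samples and from duplicates, is a log2 fold change.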

[2] = compound: CC1=C(C=C(C=C1)NC(=O)C2=CC(=CC=C2)N(C)C)NC(=O)C3=CC=C(C=C3)O
Method in brief: as §1

[3] = compound: CC1=CC=C(C=C1)SC2=C3C=C(SC3=CN=C2)C(=O)N
Method in brief: as §1

[4] = compound: CC1=NC(=CC=C1)C2=C(N=C(N2)C(C)(C)C)C3=CC4=NC=CN=C4C=C3
Method in brief: as §1

Nexturastat A = compound: CCCCN(Cc1ccc(C(=O)NO)cc1)C(=O)Nc1ccccc1 [Nexturastat A]
Method in brief: as §1

[5] = compound: CCCS(=O)(=O)Nc1ccc(F)c(C(=O)c2c[nH]c3ncc(Cl)cc23)c1F
Method in brief: as §1

[6] = compound: CCCc1cc(C)[nH]c(=O)c1CNC(=O)c1cc(-c2ccnc(N3CCN(C)CC3)c2)cc2c1cnn2C(C)C
Method in brief: as §1

givinostat = compound: CCN(CC)Cc1ccc2cc(COC(=O)Nc3ccc(C(=O)NO)cc3)ccc2c1 [givinostat]
Method in brief: as §1

barasertib = compound: CCN(CCCOc1ccc2c(Nc3cc(CC(=O)Nc4cccc(F)c4)[nH]n3)ncnc2c1)CCOP(=O)(O)O [barasertib]
Method in brief: as §1

[7] = compound: CC[C@@H]1C(=O)N(C)c2cnc(Nc3ccc(C(=O)NC4CCN(C)CC4)cc3OC)nc2N1C1CCCC1
Method in brief: as §1

volasertib = compound: CC[C@@H]1C(=O)N(C)c2cnc(Nc3ccc(C(=O)N[C@H]4CC[C@H](N5CCN(CC6CC6)CC5)CC4)cc3OC)nc2N1C(C)C [volasertib]
Method in brief: as §1

[8] = compound: CC[C@H](C)N1C=C(C2=C(C=C(C=C21)C3=CN=C(C=C3)N4CCNCC4)C(=O)NCC5=C(C=C(NC5=O)C)C)C
Method in brief: as §1

epoxomicin = compound: CC[C@H](C)[C@@H](C(=O)N[C@@H]([C@@H](C)O)C(=O)N[C@@H](CC(C)C)C(=O)[C@]1(CO1)C)NC(=O)[C@H]([C@@H](C)CC)N(C)C(=O)C [epoxomicin]
Method in brief: as §1

[9] = compound: CCn1c(C(=O)N(C2CC2)C2CC2)cc2c3c(ncn3C)c(Nc3cc(C)n(C)n3)nc21
Method in brief: as §1

[10] = compound: CCn1cc(-c2ccnc3[nH]c(-c4cccc(CN(C)C)c4)cc23)c(-c2ccc(NC(=O)N(C)C)cc2)n1
Method in brief: as §1

rosiglitazone = compound: CN(CCOC1=CC=C(C=C1)C[C@H]2C(=O)NC(=O)S2)C3=CC=CC=N3 (racemic) [rosiglitazone]
Method in brief: as §1

[11] = compound: CN1C2=C(C3=C1C(=O)N(N=C3)CC4=CC(=CC=C4)N)SC(=C2)S(=O)C
Method in brief: as §1

[12] = compound: CN1CCC(CNc2ccc3ncc(-c4cccc(OC(F)(F)F)c4)n3n2)CC1
Method in brief: as §1

vemurafenib = compound: CCCS(=O)(=O)Nc1ccc(F)c(C(=O)c2c[nH]c3ncc(-c4ccc(Cl)cc4)cc23)c1F [vemurafenib]
Method in brief: as §1

[13] = compound: CN(C)CC(=O)Nc1ccc2[nH]c(=O)c3ccccc3c2c1
Method in brief: as §1

Sequence of UniProt P30281 (P30281 whole entry, looked up): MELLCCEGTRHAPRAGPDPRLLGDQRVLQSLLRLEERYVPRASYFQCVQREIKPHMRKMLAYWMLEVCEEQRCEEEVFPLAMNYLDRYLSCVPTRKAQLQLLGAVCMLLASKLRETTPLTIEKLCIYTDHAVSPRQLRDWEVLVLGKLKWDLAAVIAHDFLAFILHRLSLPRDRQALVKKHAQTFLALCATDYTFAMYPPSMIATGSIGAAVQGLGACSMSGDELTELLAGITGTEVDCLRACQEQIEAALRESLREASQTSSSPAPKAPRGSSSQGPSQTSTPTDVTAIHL
Sequence of UniProt Q9UK58 (Q9UK58 whole entry, looked up): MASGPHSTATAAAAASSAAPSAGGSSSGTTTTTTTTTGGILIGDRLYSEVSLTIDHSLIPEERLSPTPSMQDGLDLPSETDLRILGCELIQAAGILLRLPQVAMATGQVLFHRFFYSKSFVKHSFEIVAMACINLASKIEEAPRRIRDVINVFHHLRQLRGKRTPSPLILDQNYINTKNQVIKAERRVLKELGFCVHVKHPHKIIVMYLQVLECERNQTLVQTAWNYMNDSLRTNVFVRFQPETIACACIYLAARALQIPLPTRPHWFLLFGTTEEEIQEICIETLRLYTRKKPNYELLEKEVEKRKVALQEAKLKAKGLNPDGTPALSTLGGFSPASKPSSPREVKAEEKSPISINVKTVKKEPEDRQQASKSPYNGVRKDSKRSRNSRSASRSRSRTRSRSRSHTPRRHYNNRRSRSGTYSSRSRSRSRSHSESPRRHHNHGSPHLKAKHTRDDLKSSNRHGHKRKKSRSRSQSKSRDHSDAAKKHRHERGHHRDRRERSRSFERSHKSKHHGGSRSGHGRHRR
Sequence of UniProt P55210 (P55210 whole entry, looked up): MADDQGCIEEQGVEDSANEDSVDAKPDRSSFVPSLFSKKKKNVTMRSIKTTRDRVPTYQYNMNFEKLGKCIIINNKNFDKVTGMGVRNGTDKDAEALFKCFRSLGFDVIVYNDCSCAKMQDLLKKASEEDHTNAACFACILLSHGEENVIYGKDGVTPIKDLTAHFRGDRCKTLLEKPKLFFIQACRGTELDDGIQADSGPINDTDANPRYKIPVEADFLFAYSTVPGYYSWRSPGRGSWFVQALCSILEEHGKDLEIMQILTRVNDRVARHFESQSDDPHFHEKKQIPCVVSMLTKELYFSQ
Sequence of UniProt Q9P0B6 (Q9P0B6 whole entry, looked up): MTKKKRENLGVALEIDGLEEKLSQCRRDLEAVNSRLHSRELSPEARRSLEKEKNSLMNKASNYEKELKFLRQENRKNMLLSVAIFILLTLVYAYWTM
Sequence of UniProt Q70SY1 (Q70SY1 whole entry, looked up): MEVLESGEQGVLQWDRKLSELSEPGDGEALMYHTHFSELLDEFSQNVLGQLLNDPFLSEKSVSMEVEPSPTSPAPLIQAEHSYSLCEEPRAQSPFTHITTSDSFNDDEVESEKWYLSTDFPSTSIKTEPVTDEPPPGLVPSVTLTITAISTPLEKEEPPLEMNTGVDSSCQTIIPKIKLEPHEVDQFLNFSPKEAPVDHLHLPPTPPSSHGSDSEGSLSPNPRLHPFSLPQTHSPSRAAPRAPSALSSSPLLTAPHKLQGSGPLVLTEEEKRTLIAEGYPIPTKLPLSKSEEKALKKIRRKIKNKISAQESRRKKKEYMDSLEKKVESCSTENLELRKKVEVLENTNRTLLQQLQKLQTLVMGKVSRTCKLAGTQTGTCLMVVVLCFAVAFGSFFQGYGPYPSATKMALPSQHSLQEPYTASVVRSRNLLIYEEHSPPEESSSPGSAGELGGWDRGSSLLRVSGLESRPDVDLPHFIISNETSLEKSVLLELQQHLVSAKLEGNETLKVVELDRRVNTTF
Sequence of UniProt P49336 (P49336 whole entry, looked up): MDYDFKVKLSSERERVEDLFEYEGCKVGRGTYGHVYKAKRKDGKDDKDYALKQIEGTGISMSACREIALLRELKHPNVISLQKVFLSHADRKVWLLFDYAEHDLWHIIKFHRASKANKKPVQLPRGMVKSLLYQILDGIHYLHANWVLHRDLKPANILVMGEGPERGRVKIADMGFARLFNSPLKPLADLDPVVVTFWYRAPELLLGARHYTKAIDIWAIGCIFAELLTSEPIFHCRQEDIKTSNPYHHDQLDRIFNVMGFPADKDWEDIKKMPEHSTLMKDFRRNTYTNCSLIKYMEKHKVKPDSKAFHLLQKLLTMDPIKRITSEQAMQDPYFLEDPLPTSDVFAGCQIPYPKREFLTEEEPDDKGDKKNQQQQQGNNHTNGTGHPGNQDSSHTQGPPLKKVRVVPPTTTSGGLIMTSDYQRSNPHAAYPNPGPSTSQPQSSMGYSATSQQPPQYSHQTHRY
Sequence of UniProt P24311 (P24311 whole entry, looked up): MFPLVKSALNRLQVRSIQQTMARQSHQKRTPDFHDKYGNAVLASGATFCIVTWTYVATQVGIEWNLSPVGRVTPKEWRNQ
Sequence of UniProt Q13111 (Q13111 whole entry, looked up): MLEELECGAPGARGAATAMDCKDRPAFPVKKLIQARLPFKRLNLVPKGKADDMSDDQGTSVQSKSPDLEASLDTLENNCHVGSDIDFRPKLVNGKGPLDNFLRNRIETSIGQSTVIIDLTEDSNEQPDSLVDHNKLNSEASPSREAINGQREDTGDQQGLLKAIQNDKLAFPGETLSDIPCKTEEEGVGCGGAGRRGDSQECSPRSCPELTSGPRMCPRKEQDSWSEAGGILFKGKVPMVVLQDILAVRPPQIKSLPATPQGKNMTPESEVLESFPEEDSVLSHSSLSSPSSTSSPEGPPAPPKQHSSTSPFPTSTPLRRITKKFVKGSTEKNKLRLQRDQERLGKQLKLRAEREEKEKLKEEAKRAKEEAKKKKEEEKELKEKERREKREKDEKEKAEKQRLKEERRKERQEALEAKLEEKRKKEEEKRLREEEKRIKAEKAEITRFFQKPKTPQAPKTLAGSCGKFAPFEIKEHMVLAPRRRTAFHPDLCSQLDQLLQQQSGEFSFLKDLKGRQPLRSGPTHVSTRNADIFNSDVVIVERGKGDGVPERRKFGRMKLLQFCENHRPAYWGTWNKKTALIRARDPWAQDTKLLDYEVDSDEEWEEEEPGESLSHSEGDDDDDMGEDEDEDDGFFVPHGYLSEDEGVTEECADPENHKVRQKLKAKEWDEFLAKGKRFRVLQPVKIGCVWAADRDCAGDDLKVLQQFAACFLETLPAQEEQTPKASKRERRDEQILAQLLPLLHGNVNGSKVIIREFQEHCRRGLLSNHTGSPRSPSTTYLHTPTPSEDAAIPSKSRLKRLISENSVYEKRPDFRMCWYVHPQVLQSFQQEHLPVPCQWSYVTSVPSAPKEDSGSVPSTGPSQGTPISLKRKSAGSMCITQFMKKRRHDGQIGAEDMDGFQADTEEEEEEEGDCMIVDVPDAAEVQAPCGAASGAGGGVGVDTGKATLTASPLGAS
Sequence of UniProt O75122 (O75122 whole entry, looked up): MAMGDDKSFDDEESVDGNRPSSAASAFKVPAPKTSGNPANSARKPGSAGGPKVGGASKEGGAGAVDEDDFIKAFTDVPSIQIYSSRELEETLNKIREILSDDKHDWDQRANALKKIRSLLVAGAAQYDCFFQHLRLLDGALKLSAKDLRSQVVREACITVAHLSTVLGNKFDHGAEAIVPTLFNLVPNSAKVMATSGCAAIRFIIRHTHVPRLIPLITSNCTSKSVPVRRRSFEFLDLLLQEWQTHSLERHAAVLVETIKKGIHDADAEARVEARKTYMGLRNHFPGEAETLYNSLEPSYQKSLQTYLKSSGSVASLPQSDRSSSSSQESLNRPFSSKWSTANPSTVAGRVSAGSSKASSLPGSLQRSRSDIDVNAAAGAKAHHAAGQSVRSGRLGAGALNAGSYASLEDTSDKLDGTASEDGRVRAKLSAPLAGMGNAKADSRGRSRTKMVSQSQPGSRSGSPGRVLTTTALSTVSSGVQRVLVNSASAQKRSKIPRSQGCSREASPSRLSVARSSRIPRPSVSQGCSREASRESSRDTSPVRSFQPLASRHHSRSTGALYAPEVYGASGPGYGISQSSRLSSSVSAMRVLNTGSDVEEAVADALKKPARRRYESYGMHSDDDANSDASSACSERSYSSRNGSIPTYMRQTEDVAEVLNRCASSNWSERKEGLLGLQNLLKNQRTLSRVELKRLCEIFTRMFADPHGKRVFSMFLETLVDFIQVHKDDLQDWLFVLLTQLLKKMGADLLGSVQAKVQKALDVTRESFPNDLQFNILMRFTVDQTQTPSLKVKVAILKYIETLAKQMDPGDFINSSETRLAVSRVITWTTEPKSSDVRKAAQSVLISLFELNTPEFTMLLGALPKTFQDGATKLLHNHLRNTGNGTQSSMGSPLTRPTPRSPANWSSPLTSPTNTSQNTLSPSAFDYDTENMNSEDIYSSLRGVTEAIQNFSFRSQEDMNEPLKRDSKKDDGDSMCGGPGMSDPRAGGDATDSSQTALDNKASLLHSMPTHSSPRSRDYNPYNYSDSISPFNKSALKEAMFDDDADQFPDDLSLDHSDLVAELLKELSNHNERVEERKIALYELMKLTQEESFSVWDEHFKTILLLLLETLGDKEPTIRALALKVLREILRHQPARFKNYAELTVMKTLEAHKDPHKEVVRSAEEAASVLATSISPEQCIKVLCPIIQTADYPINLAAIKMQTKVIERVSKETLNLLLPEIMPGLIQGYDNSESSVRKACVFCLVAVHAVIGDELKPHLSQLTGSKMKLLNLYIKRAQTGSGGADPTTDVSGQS
Sequence of UniProt P34810 (P34810 whole entry, looked up): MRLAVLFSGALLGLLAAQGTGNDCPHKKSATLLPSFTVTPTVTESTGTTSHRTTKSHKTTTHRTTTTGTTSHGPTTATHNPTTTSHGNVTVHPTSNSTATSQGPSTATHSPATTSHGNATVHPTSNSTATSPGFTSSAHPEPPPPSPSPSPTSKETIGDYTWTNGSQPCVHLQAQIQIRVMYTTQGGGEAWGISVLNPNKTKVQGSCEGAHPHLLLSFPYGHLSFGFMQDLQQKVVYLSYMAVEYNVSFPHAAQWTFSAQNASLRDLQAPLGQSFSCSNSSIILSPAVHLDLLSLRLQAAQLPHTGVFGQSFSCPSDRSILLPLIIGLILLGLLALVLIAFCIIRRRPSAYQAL

Row | Target | log2 fold change [1] | log2 fold change [2] | log2 fold change [3] | log2 fold change [4] | log2 fold change (Nexturastat A) | log2 fold change [5] | log2 fold change [6] | log2 fold change (givinostat) | log2 fold change (barasertib) | log2 fold change [7] | log2 fold change (volasertib) | log2 fold change [8] | log2 fold change (epoxomicin) | log2 fold change [9] | log2 fold change [10] | log2 fold change (rosiglitazone) | log2 fold change [11] | log2 fold change [12] | log2 fold change (vemurafenib) | log2 fold change [13]
1 | CHAF1A (UniProt Q13111) | 0.035 | -0.054 | 0.087 | -0.116 | 0.088 | 0.026 | -0.097 | 0.149 | 0.107 | 0.025 | -0.021 | 0.036 | -0.039 | -0.078 | 0.064 | -0.018 | 0.158 | 0.051 |  | 
2 | CDK8 (UniProt P49336) | 0.002 | -0.005 | 0.322 | 0.064 | -0.125 | 0.044 | -0.081 | 0.02 | -0.343 | 0.096 | -0.039 |  | -0.098 | 0.027 | -0.236 | -0.02 | -0.025 | 0.356 | 0.041 | -0.044
3 | COX7B (UniProt P24311) | 0.048 |  | 0.045 | 0.094 | -0.056 | 0.136 | -0.188 | -0.013 | -0.025 | -0.011 | 0.024 | -0.052 | 0.023 | 0.065 | -0.035 | -0.033 | 0.015 | 0.323 (active) | -0.148 | 0.04
4 | CCDC167 (UniProt Q9P0B6) | 0.064 | -0.039 | -0.007 | -0.042 | 0.022 | -0.034 | 0.022 | 0.048 | -0.003 | 0.069 | -0.12 | -0.029 | 0.019 | -0.011 | 0.13 | -0.084 | -0.095 | 0.033 |  | 
5 | CDK19 (UniProt Q9BWU1) | -0.032 | 0.212 | 0.246 |  | -0.039 | -0.026 | -0.109 | -0.133 |  | 0.016 | -0.064 | 0.069 | -0.114 | 0.038 | -0.1 |  | 0.003 | 0.456 | 0.057 | -0.068
6 | CFAP36 isoform 2 (UniProt Q96G28) | 0.005 | 0.024 | 0.054 | 0.066 | 0.023 | 0.012 | -0.061 | -0.003 | 0.03 | -0.159 | -0.433 (active) |  | -0.017 | 0.077 | 0.048 | 0.06 | 0.051 | -0.049 | -0.041 | 0.005
7 | CASP9 (UniProt P55211) | 0.103 | -0.091 | 0.032 | 0.021 | 0.045 | 0.111 |  |  |  | -0.083 | -0.629 (active) | 0.008 | 0.054 |  | 0.035 |  | 0.001 | -0.188 | 0.107 | 0.048
8 | C5orf30 (UniProt Q96GV9) |  |  | -0.126 |  | -0.186 | 0.103 |  |  |  |  | 0.001 |  | 0.165 |  |  |  |  |  |  | 
9 | CCNL1 (UniProt Q9UK58) |  |  |  |  |  |  | -0.317 | 0.156 |  |  |  |  |  | -0.078 |  |  |  |  |  | 
10 | CLINT1 (UniProt Q14677) |  |  |  | -0.007 | 0.259 |  | -0.017 |  | 0.017 | -0.022 |  | 0.021 | -0.035 |  |  | 0.003 | -0.218 |  | 0.051 | -0.075
11 | CCND3 (UniProt P30281) |  | 0.046 | 0.063 |  | -0.004 | -0.028 | -0.062 | 0.021 | 0.079 | -0.085 | 0.102 |  | 0.363 (active) | -0.003 | -0.021 | -0.025 | 0.063 | -0.175 | -0.077 | -0.022
12 | CD68 (UniProt P34810) | 0.037 |  |  |  |  |  | -0.06 | -0.091 | -0.313 |  |  |  |  | 0.091 |  | 0.104 |  |  |  | 
13 | CREB3L2 (UniProt Q70SY1) |  | 0.085 |  | -0.23 | 0.706 (active) |  | 0.154 | 0.436 | 0.081 |  |  | 0.067 | 0.035 | -0.125 |  | -0.031 |  |  | -0.036 | 0.069
14 | CFAP58 (UniProt Q5T655) |  | 0.185 | 0.07 |  |  | -0.175 | -0.219 |  |  | -0.353 | -0.04 |  |  |  | -0.112 |  |  | -0.272 |  | 
15 | CNRIP1 (UniProt Q96F85) |  | 0.073 | 0.023 |  | -0.206 | -0.075 | -0.087 | 0.106 |  |  | 0.306 | -0.269 | -0.043 | -0.136 |  |  |  |  |  | 
16 | CASP7 isoform 3 (UniProt P55210) |  |  |  |  | 0.255 |  |  | -0.005 | -0.249 | 0.014 |  | 0.017 | 0.222 | -0.001 | -0.569 | 0.259 | 0.032 | -0.697 |  | 
17 | CEP128 (UniProt Q6ZU80) | -0.043 |  | 0.006 | -0.188 |  | -0.118 | -0.422 |  | 0.098 | -0.009 | -0.09 |  |  |  |  | 0.049 | 0.039 |  | -0.1 | -0.11
18 | CEMIP2 (UniProt Q9UHN6) |  | 0.043 | 0.592 (active) | 0.033 | 0.02 | -0.1 | -0.168 | -0.052 | -0.012 | -0.209 | -0.364 | -0.142 | 0.058 | -0.184 | -0.088 | 0.003 | 0.032 | 0.123 | -0.045 | -0.049
19 | CLASP2 (UniProt O75122) |  | -0.286 | -0.103 | 0.065 |  | -0.068 | -0.017 | 0.031 | 0.031 | -0.104 | -0.123 | 0.083 |  | -0.038 |  | 0.166 |  |  |  | 
